Test results published in PubChem BioAssay (EPA / NIEHS).
Calls of active or inactive are those of the source. How the source made its calls: active means hit-call score of the fitted dose curve at least 0.9, where 1 is the maximum; inactive means score below 0.9.

target: Cellular tumor antigen p53 (Homo sapiens) (UniProt P04637); assay: ATG_p53_CIS: Attagene CIS-FACTORIAL HepG2 Assay for human p53 Transcription Factor (AID 2282994); conditions: HepG2 p53 cis-element reporter, Attagene mRNA; actives raise or lower the signal
Sequence (P04637 whole entry, looked up): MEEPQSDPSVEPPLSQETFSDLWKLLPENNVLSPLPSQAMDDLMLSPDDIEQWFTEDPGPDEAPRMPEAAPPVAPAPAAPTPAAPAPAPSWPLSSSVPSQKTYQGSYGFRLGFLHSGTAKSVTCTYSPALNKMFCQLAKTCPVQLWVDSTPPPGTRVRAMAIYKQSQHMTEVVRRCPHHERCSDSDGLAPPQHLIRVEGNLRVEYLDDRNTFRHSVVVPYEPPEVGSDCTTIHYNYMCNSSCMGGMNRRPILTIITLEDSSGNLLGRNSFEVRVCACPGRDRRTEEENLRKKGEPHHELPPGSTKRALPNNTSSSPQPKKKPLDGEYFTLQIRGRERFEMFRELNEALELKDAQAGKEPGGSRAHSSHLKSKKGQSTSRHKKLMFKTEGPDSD
Protocol: ATG_CIS is a cell-based, multiplexed-readout assay that uses HepG2, a human liver cell line, with measurements taken at 24 hours after chemical dosing in a 24-well plate.ATG_p53_CIS is one of 52 assay component(s) measured or calculated from the ATG_CIS assay. It is designed to make measurements of mRNA induction, a form of inducible reporter, as detected with fluorescence intensity signals by Reverse transcription polymerase chain reaction (RT-PCR) and Capillary electrophoresis technology.Data from the assay component ATG_p53_CIS was analyzed into 1 assay endpoint. This assay endpoint, ATG_p53_CIS, was analyzed with bidirectional fitting relative to DMSO as the negative control and baseline of activity. Using a type of inducible reporter, measures of mRNA for gain or loss-of-signal activity can be used to understand the reporter gene at the transcription factor-level as they relate to the gene TP53. Furthermore, this assay endpoint can be referred to as a primary readout, because this assay has produced multiple assay endpoints where this one serves a reporter gene function. To generalize the intended target to other relatable targets, this assay endpoint is annotated to the dna binding intended target family, where the subfamily is tumor suppressor.
Human liver HepG2 cells are transiently transfected with multiple reporter transcription units (MRTUs) in 6-well plates using FuGene 6 reagent (Roche; 3 ml FuGene/1 mg DNA). The MRTU constructs are regulated by a cis-regulating element (promoter). […] A major difference between the CIS and TRANS system is that in CIS activities of endogenous TFs are measured, whereas the TRANS assay evaluates changes in activities of exogenous, chimeric NR-Gal4 proteins. […] At the end of 24 hour incubation, total RNA was isolated using TriZol reagent (Invitrogen). The isolated RNA is then reverse-transcribed using oligo(dT) primer and Mo-MLV reverse transcriptase (Invitrogen) with DNAse I (Ambion) treatment for 30 min. The one-tenth of the produced cDNA was amplified by PCR using Taq DNA polymerase (Invitrogen) and two reporter sequence-specific primers. The PCR products were fluorescently labeled by primer extension with 6-arboxyfluorescein (6-FAM) 5'-labeled reporter sequence-specific primer (2 min at 95 C, 20 s at 68 C and 10 min at 72 C) and these products were digested with 5U of HpaI (New England Biolabs) for 2h at 37 C. The fragments were purified using Qiaquick PCR columns (Qiagen), analyzed on an ABI 3130xL genetic analyzer (Applied Biosystems) with peak positions identified by using a set of X-rhodamine (ROX)-labeled MapMarker1000 molecular weight standards (BioVentures). The raw capillary electrophoresis data was processed using Attagraph software (Attagene).

Structure (SMILES) | AC50 | outcome
O=C(CS)OCCOC(=O)CS | 100 µM (active) | 
OCc1ccc(Cl)cc1Cl |  | inactive
Nc1ccn([C@H]2CS[C@@H](CO)O2)c(=O)n1 |  | inactive
CC(Oc1cc(Cl)ccc1Cl)C(=O)O (stereo not given) |  | inactive
CCCC[O][Al]([O]CCCC)[O]CCCC |  | inactive
C=C(C)C(=O)OCCOCCOCCOC(=O)C(=C)C |  | inactive
CN(C)C(=S)SC(=S)N(C)C |  | inactive
CCOc1ccc(NC(=O)CC(C)O)cc1 (stereo not given) |  | inactive
CCCCCCCCCCCCS(=O)(=O)Cl |  | inactive
CC(=O)C1(C)CC2=C(CCCC2(C)C)CC1C (stereo not given) | 144 µM (active) | 
CCC(C)S (stereo not given) |  | inactive
CCCCC(CC)C(=O)OC(C)C (stereo not given) |  | inactive
CCCCCCOC(=O)CCC |  | inactive
COC(=O)c1ccc(OC)cc1 |  | inactive
CCCCCCCCC=CCCCCCCCC1=NCCN1CCO | 21 µM (active) | 
C#CC(C)(O)CC(C)C (stereo not given) |  | inactive
O=C1NC2NC(=O)NC2N1 (stereo not given) |  | inactive
OCC(O)c1ccccc1 (stereo not given) |  | inactive
Cc1c(Cl)cccc1[N+](=O)[O-] |  | inactive
CCN(CCC#N)c1ccc(N=Nc2ccc([N+](=O)[O-])cc2)cc1 |  | inactive

Structure (SMILES) | AC50 | outcome
COCCOCCOCCO |  | inactive
CCC1CCCCC1 |  | inactive
O=C1OC2(c3ccccc31)c1ccc(O)c(Br)c1Oc1c2ccc(O)c1Br |  | inactive
CCCCC(CC)(CO)CO |  | inactive
CCOC(=O)C(C#N)=C(c1ccccc1)c1ccccc1 |  | inactive
CCCCCC(C=O)=Cc1ccccc1 | 164 µM (active) | 
CC(=O)O[C@@H]1CC2CCC1(C)C2(C)C (stereo not given in full) |  | inactive
CCCCCCCCCCCCCCN(CCO)CCO |  | inactive
N[C@@H](Cc1cc(I)c(Oc2cc(I)c(O)c(I)c2)c(I)c1)C(=O)O |  | inactive
NC1CCCCC1N (stereo not given) |  | inactive
[Cl][Au]([Cl])[Cl] |  | inactive
O=C1CCCC=CCCCCCCCCCC1 |  | inactive
C[C@H](CCC(=O)NCC(=O)O)[C@H]1CC[C@H]2[C@@H]3[C@H](O)C[C@@H]4C[C@H](O)CC[C@]4(C)[C@H]3C[C@H](O)[C@]12C |  | inactive
CCCCC1CCC(O)CC1 (stereo not given) |  | inactive
CCc1cc(Cc2cc(CC)cc(C(C)(C)C)c2O)c(O)c(C(C)(C)C)c1 |  | inactive
CCOC(=O)CCc1ccccc1 |  | inactive
CCCC(=O)OCCc1ccccc1 |  | inactive
CC(C)(CO)[C@@H](O)C(=O)NCCC(=O)O |  | inactive
Cc1c(C2(c3cc(Br)c(O)c(Br)c3C)OS(=O)(=O)c3ccccc32)cc(Br)c(O)c1Br |  | inactive
CCCN(CCC)S(=O)(=O)c1ccc(C(=O)O)cc1 |  | inactive
